{
  "source": "PubChem BioAssay (NCI)",
  "note": "The panel holds about 83,000 compounds, 20% with a hit somewhere; the sample as a whole holds those more often.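 96-well plates, one dose, 48 hours. Percent growth reported; active if below 10.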 A number with no mark means an inactive call. Activity calls are given as the source filed them.",
  "data": [
    {"test_system": "NCI/ADR-RES ovarian", "experiment": "NCI-60 one-dose screen, 48 h (100 = growth as untreated, 0 = no growth, -100 = all killed)", "settings": "10 µM unless noted", "values": [
      {"smiles": "COC(=O)N[C@H]1CCc2c(Br)c(OC)c(OC)c(OC)c2-c2ccc(SC)c(=O)cc21", "growth": "7.33% (active)"},
      {"smiles": "O=C(N/N=C/c1ccc(N(CCCl)CCCl)cc1)c1cccc2ccccc12", "growth": "72.9%"},
      {"smiles": "O=[N+]([O-])c1c(Br)sc(Br)c1[N+](=O)[O-]", "growth": "-23.6% (active)"},
      {"smiles": "COC(=O)C12CC(NC(=O)c3csc([C@@H](C[C@H](C(C)C)N(C)C(=O)[C@@H](NC(=O)[C@H]4CCCCN4C)C(C)C)OC(C)=O)n3)(C1)C2", "growth": "-4.67% (active)"},
      {"smiles": "CC(=O)OC1CCC2(C)C(CCC3C2CC(=O)C2(C)C3CC(Sc3ccc(N(CCCl)CCCl)cc3)C2C(C)=O)C1", "note": "(stereo unspecified)", "growth": "74.7%"},
      {"smiles": "Oc1c(CCl)cc(Cl)cc1CCl", "growth": "102%"},
      {"smiles": "CC(=O)OCc1cc[c]([Hg][Cl])o1", "growth": "77.1%"},
      {"smiles": "COc1ccc(O)c(CNC(=O)CN2CCCC2=O)c1", "growth": "97.8%"},
      {"smiles": "CC12CCC(O)CC1=CCC1C2CCC2(C)C(O)CCC12", "note": "(stereo unspecified)", "growth": "110%"},
      {"smiles": "Cc1cc(N(CCCl)CCCl)ccc1/C=N\\NC(=O)c1ccncc1", "growth": "80.5%"},
      {"smiles": "Cc1ccc(C(=O)NCCCOc2ccc(N3C(N)=NC(N)=NC3(C)C)cc2Cl)cc1S(=O)(=O)F", "growth": "108%"},
      {"smiles": "Cn1cc(C=O)c2nccnc21", "growth": "105%"},
      {"smiles": "CC(=O)O[C@@H]1CC[C@]2(C)[C@H]3CC[C@]4(C)C(=O)CC[C@H]4[C@@H]3C[C@@H]3SC(N)=N[C@@]32C1", "growth": "44%"},
      {"smiles": "OCCNC(Cc1ccccc1)c1ccc2c(c1)OCO2", "note": "(stereo unspecified)", "growth": "102%"},
      {"smiles": "Nc1ccc2c(c1)Cc1cc(Br)ccc1-2", "growth": "101%"},
      {"smiles": "CN(CCCCN(C)CCOS(C)(=O)=O)CCOS(C)(=O)=O", "growth": "76.3%"},
      {"smiles": "CCn1cnc2c(Nc3cccc(Cl)c3)nc(N[C@@H]3CCCC[C@@H]3N)nc21", "growth": "11%"},
      {"smiles": "CCCCCC1(CCBr)C(=O)NC(=O)NC1=O", "growth": "121%"},
      {"smiles": "CC(=O)OC[C@]1(C)C=C2C(=O)[C@](C)(O)C3(CC3)C(C)=C2[C@H]1OC(=O)N(C)CCN(C)C(=O)OC(C)(C)C", "growth": "-2.04% (active)"},
      {"smiles": "CC(C)(C)C(=O)OCOP(=O)(OCOC(=O)C(C)(C)C)C1CCCN(O)C1=O", "note": "(stereo unspecified)", "growth": "1.93% (active)"},
      {"smiles": "C[C@]12CCc3nc(Nc4ccccc4F)sc3C1=CC[C@@H]1[C@@H]2CC[C@]2(C)C(=O)CC[C@@H]12", "growth": "73.9%"},
      {"smiles": "O=[N+]([O-])c1cc([N+](=O)[O-])c(Cl)cc1Cl", "growth": "-45.1% (active)"},
      {"smiles": "NC(=O)c1c(Br)n(C2OC(CO)C(O)C2O)c2ncnc(N)c12", "note": "(stereo unspecified)", "growth": "8.09% (active)"},
      {"smiles": "O=[N+]([O-])/C=C\\c1ccc(Cl)c(Cl)c1", "growth": "101%"},
      {"smiles": "CCOC(=O)C(Cc1ccc(N(CCCl)CCCl)cc1)NC(=O)C(CC(C)C)NC(C)=O", "note": "(stereo unspecified)", "growth": "46.6%"},
      {"smiles": "C[C@@H]1CCC2[C@@H](C)[C@H](OC(=O)CCC(=O)NCCNC(=O)Cc3cc(=O)oc4cc(N(C)C)ccc34)O[C@@H]3O[C@]4(C)CC[C@@H]1C23OO4", "note": "(stereo partly specified)", "growth": "16.6%"},
      {"smiles": "ClCCN(CCCl)c1ccc(-n2cnc3c(Cl)ncnc32)cc1", "growth": "61%"},
      {"smiles": "COc1cccc(/C=C/[N+](=O)[O-])c1", "growth": "92.6%"},
      {"smiles": "CC(=O)O[C@H]1CC[C@]2(C)[C@H]3CC[C@]4(C)[C@@H](OC(C)=O)CC[C@H]4[C@@H]3[C@@H](C)[C@]2(O)C1", "growth": "98.9%"},
      {"smiles": "COc1cc2c(c(OC)c1OC)-c1ccc([O-])c(=O)cc1[C@@H](NC(C)=O)CC2.COc1cc2c(c(OC)c1OC)-c1ccc([O-])c(=O)cc1[C@@H](NC(C)=O)CC2.[Cu+2]", "growth": "40.4%"},
      {"smiles": "CCCCCCCC(=O)OCC(=O)[C@]1(O)Cc2c(O)c3c(c(O)c2[C@@H](OC2CC(N)C(O)C(C)O2)C1)C(=O)c1c(OC)cccc1C3=O", "note": "(stereo partly specified)", "growth": "50.7%"},
      {"smiles": "CCCC(C)C1(CC)C(=O)NC(=O)N(C)C1=O", "note": "(stereo unspecified)", "growth": "104%"},
      {"smiles": "CC1(C)N=C(N)N=C(N)N1c1ccc(OCCCNC(=O)Nc2ccc(S(=O)(=O)F)cc2)c(Cl)c1", "growth": "115%"},
      {"smiles": "COC(=O)[C@@H](C)C[C@H](Cc1ccccc1)NC(=O)c1csc([C@@H](C[C@H](C(C)C)N(C)C(=O)C2(NC(=O)[C@H]3CCCCN3C)CCC2)OC(C)=O)n1", "growth": "46.5%"},
      {"smiles": "CNC(=O)Oc1ccc(C(C)(C)C)cc1OC(=O)NC", "growth": "104%"},
      {"smiles": "C/C(=C\\c1ccn(-c2ccc(N)cc2)n1)[C@@H]1C[C@@H]2O[C@]2(C)CCC[C@H](C)[C@H](O)[C@@H](C)C(=O)C(C)(C)[C@@H](O)CC(=O)O1", "growth": "-2.72% (active)"},
      {"smiles": "Nc1ccc(Cl)cc1", "growth": "99.5%"},
      {"smiles": "Nc1ccc2c(c1)oc1ccccc12", "growth": "95.1%"}
    ]},
    {"test_system": "T-47D breast", "experiment": "NCI-60 one-dose screen, 48 h (100 = growth as untreated, 0 = no growth, -100 = all killed)", "settings": "10 µM unless noted", "values": [
      {"smiles": "COC(=O)N[C@H]1CCc2c(Br)c(OC)c(OC)c(OC)c2-c2ccc(SC)c(=O)cc21", "growth": "50.5%"},
      {"smiles": "O=C(N/N=C/c1ccc(N(CCCl)CCCl)cc1)c1cccc2ccccc12", "growth": "73.3%"},
      {"smiles": "O=[N+]([O-])c1c(Br)sc(Br)c1[N+](=O)[O-]", "growth": "-6.93% (active)"},
      {"smiles": "COC(=O)C12CC(NC(=O)c3csc([C@@H](C[C@H](C(C)C)N(C)C(=O)[C@@H](NC(=O)[C@H]4CCCCN4C)C(C)C)OC(C)=O)n3)(C1)C2", "growth": "75.2%"},
      {"smiles": "CC(=O)OC1CCC2(C)C(CCC3C2CC(=O)C2(C)C3CC(Sc3ccc(N(CCCl)CCCl)cc3)C2C(C)=O)C1", "note": "(stereo unspecified)", "growth": "66.7%"},
      {"smiles": "Oc1c(CCl)cc(Cl)cc1CCl", "growth": "102%"},
      {"smiles": "CC(=O)OCc1cc[c]([Hg][Cl])o1", "growth": "17.8%"},
      {"smiles": "COc1ccc(O)c(CNC(=O)CN2CCCC2=O)c1", "growth": "99.4%"},
      {"smiles": "CC12CCC(O)CC1=CCC1C2CCC2(C)C(O)CCC12", "note": "(stereo unspecified)", "growth": "99.4%"},
      {"smiles": "Cc1cc(N(CCCl)CCCl)ccc1/C=N\\NC(=O)c1ccncc1", "growth": "54.4%"},
      {"smiles": "Cc1ccc(C(=O)NCCCOc2ccc(N3C(N)=NC(N)=NC3(C)C)cc2Cl)cc1S(=O)(=O)F", "growth": "104%"},
      {"smiles": "Cn1cc(C=O)c2nccnc21", "growth": "104%"},
      {"smiles": "CC(=O)O[C@@H]1CC[C@]2(C)[C@H]3CC[C@]4(C)C(=O)CC[C@H]4[C@@H]3C[C@@H]3SC(N)=N[C@@]32C1", "growth": "65.8%"},
      {"smiles": "OCCNC(Cc1ccccc1)c1ccc2c(c1)OCO2", "note": "(stereo unspecified)", "growth": "60%"},
      {"smiles": "Nc1ccc2c(c1)Cc1cc(Br)ccc1-2", "growth": "102%"},
      {"smiles": "CN(CCCCN(C)CCOS(C)(=O)=O)CCOS(C)(=O)=O", "growth": "81.1%"},
      {"smiles": "CCn1cnc2c(Nc3cccc(Cl)c3)nc(N[C@@H]3CCCC[C@@H]3N)nc21", "growth": "0.53% (active)"},
      {"smiles": "CCCCCC1(CCBr)C(=O)NC(=O)NC1=O", "growth": "106%"},
      {"smiles": "CC(=O)OC[C@]1(C)C=C2C(=O)[C@](C)(O)C3(CC3)C(C)=C2[C@H]1OC(=O)N(C)CCN(C)C(=O)OC(C)(C)C", "growth": "8.4% (active)"},
      {"smiles": "CC(C)(C)C(=O)OCOP(=O)(OCOC(=O)C(C)(C)C)C1CCCN(O)C1=O", "note": "(stereo unspecified)", "growth": "8.21% (active)"},
      {"smiles": "C[C@]12CCc3nc(Nc4ccccc4F)sc3C1=CC[C@@H]1[C@@H]2CC[C@]2(C)C(=O)CC[C@@H]12", "growth": "37.5%"},
      {"smiles": "O=[N+]([O-])c1cc([N+](=O)[O-])c(Cl)cc1Cl", "growth": "-35.3% (active)"},
      {"smiles": "NC(=O)c1c(Br)n(C2OC(CO)C(O)C2O)c2ncnc(N)c12", "note": "(stereo unspecified)", "growth": "-14.7% (active)"},
      {"smiles": "O=[N+]([O-])/C=C\\c1ccc(Cl)c(Cl)c1", "growth": "38.3%"},
      {"smiles": "CCOC(=O)C(Cc1ccc(N(CCCl)CCCl)cc1)NC(=O)C(CC(C)C)NC(C)=O", "note": "(stereo unspecified)", "growth": "22.5%"},
      {"smiles": "C[C@@H]1CCC2[C@@H](C)[C@H](OC(=O)CCC(=O)NCCNC(=O)Cc3cc(=O)oc4cc(N(C)C)ccc34)O[C@@H]3O[C@]4(C)CC[C@@H]1C23OO4", "note": "(stereo partly specified)", "growth": "41%"},
      {"smiles": "ClCCN(CCCl)c1ccc(-n2cnc3c(Cl)ncnc32)cc1", "growth": "41.1%"},
      {"smiles": "COc1cccc(/C=C/[N+](=O)[O-])c1", "growth": "41.7%"},
      {"smiles": "CC(=O)O[C@H]1CC[C@]2(C)[C@H]3CC[C@]4(C)[C@@H](OC(C)=O)CC[C@H]4[C@@H]3[C@@H](C)[C@]2(O)C1", "growth": "106%"},
      {"smiles": "COc1cc2c(c(OC)c1OC)-c1ccc([O-])c(=O)cc1[C@@H](NC(C)=O)CC2.COc1cc2c(c(OC)c1OC)-c1ccc([O-])c(=O)cc1[C@@H](NC(C)=O)CC2.[Cu+2]", "growth": "41.1%"},
      {"smiles": "CCCCCCCC(=O)OCC(=O)[C@]1(O)Cc2c(O)c3c(c(O)c2[C@@H](OC2CC(N)C(O)C(C)O2)C1)C(=O)c1c(OC)cccc1C3=O", "note": "(stereo partly specified)", "growth": "-69.2% (active)"},
      {"smiles": "CCCC(C)C1(CC)C(=O)NC(=O)N(C)C1=O", "note": "(stereo unspecified)", "growth": "87%"},
      {"smiles": "CC1(C)N=C(N)N=C(N)N1c1ccc(OCCCNC(=O)Nc2ccc(S(=O)(=O)F)cc2)c(Cl)c1", "growth": "52.4%"},
      {"smiles": "COC(=O)[C@@H](C)C[C@H](Cc1ccccc1)NC(=O)c1csc([C@@H](C[C@H](C(C)C)N(C)C(=O)C2(NC(=O)[C@H]3CCCCN3C)CCC2)OC(C)=O)n1", "growth": "50.1%"},
      {"smiles": "CNC(=O)Oc1ccc(C(C)(C)C)cc1OC(=O)NC", "growth": "98.9%"},
      {"smiles": "C/C(=C\\c1ccn(-c2ccc(N)cc2)n1)[C@@H]1C[C@@H]2O[C@]2(C)CCC[C@H](C)[C@H](O)[C@@H](C)C(=O)C(C)(C)[C@@H](O)CC(=O)O1", "growth": "42.7%"},
      {"smiles": "Nc1ccc(Cl)cc1", "growth": "94.6%"},
      {"smiles": "Nc1ccc2c(c1)oc1ccccc12", "growth": "97%"}
    ]}
  ]
}
